The entries come from a sample that favours hits as a whole.
ST2 IL33 inh – blocks human ST2 binding to IL-33; 2.3% of 78,000 active; AlphaLISA ST2-Fc/biotin-IL-33 interaction, 1 h; inhibition, % for hits at 17 µM; Q01638; AID 1259354; in the data active means inhibition above about 30%
Target sequence (Q01638 whole entry, looked up): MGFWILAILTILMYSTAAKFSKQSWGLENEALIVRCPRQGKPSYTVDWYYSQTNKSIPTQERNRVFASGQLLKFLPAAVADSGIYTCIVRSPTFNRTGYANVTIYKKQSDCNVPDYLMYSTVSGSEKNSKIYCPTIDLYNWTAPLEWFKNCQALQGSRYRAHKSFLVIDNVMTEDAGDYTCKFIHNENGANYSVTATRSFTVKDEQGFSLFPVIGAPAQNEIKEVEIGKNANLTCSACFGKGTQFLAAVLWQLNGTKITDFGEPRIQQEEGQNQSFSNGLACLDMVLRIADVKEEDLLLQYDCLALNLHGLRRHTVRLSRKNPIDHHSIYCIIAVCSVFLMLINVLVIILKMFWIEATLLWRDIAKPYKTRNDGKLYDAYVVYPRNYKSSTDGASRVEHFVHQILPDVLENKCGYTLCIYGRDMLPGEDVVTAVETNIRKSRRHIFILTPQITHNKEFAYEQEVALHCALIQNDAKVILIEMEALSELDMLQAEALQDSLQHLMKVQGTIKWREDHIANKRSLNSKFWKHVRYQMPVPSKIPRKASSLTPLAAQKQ
Each line names hits and unclear results; the compound was inactive in the other large screens.

CC(NC(=O)c1ccc(Cl)cc1)c1nc2ccccc2[nH]1 (configuration not stated)	none
Cc1c(C(=O)N2CCN(C)C3(CCN(C)CC3)C2)cnc2ccnn12	none
Cc1ccc(OCCN(C)C2CCN(S(C)(=O)=O)CC2)cc1	none
COc1cccc(C2CC(c3cccs3)=NN2C(=O)CSC2CCCCC2)c1OC (configuration not stated)	ST2 IL33 inh 44.0%
COc1cc(CC(=O)O)c([N+](=O)[O-])cc1OC	none
O=S(=O)(c1ccccc1)N1N=C(c2ccccc2)CC1c1ccc(Cl)cc1 (configuration not stated)	none
O=C(NCCSc1cn[nH]n1)c1cccc2c1NCCC2	none
CCOC(=O)C1=C(C)Nc2nc(SCc3ccc(C(=O)O)cc3)nn2C1c1ccc(C)cc1 (configuration not stated)	none
CCCc1nc2nc[nH]n2c(=O)c1NC(=O)Nc1cc(Cl)ccc1C	none
COC(=O)c1cccc(NC(=S)N[C@H]2CO[C@H]3[C@@H]2OC[C@H]3OCC(N)=O)c1	none
Cc1ccn2c(NC(=O)c3ccccc3F)c(-c3ccccc3)nc2c1	none
Cc1cccc(CN(C(=O)C(=O)N2CCCC2)C(C)C)c1	none
CN1CCN(Cc2cc([N+](=O)[O-])ccc2O)CC1	none
CC(=O)N1CCC(Oc2ccc(Cl)cc2C(=O)NCc2cnc3ccccn23)CC1	none
COC(=O)c1ccc(C(=O)Nc2nc3ccc4sc(C)nc4c3s2)cc1	ST2 IL33 inh 36.0%
CC(C)c1ccc(NS(=O)(=O)c2ccc3c(c2)CCN3C(=O)C2CC2)cc1	none
Cc1c(Cl)cccc1N1C(=O)CSC1c1ccc([N+](=O)[O-])cc1 (configuration not stated)	none
O=C(CSc1ccc2nnc(-c3cccnc3)n2n1)N1CCCC(c2ccccc2)CC1 (configuration not stated)	ST2 IL33 inh 36%
COc1cc(N/C=C(/C#N)c2nc(-c3ccc(OC)c(OC)c3)cs2)c(OC)cc1Cl	ST2 IL33 inh 40%
COc1cc(CN(C)C2CCN(C)CC2)cc([N+](=O)[O-])c1O	none
O=C(Nc1cccc(S(=O)(=O)c2cccc(NC(=O)c3ccco3)c2)c1)c1ccco1	none
Cc1cccc2nc3c(nc12)C(=O)c1ccccc1C3=O	ST2 IL33 inh 32.0%
CCN(CC)CC1CCc2c(c3ccccc3n2C)C1=O (configuration not stated)	none
CCCc1nc2nc[nH]n2c(=O)c1NC(=O)Nc1ccc(CC(=O)OCC)cc1	none
COc1ccc(N=Cc2c(O)ccc3oc4c(c23)CCCC4)cc1	ST2 IL33 inh 40%
O=C(O)C1(CCCc2ccccc2)CCCN(c2ncccn2)C1 (configuration not stated)	none
Cc1cccc(N=Cc2nc(-c3ccc(Cl)cc3)oc2O)c1	none
COc1ccc(NS(=O)(=O)c2c(C)n[nH]c2C)cc1Cl	none
COc1cc(/C=c2\sc3nc(-c4cccnc4)nn3c2=O)ccc1OCc1ccccc1	none
CCOC(=O)c1ccc(Oc2nc(NC(C)C)nc(NC(C)C)n2)cc1	none
c1ccc(-c2csc(C3COc4ccccc4O3)n2)cc1 (configuration not stated)	none
O=C1c2ccc(Oc3ccc4c(c3)C(=O)N(c3nccs3)C4=O)cc2C(=O)N1c1nccs1	none
Cn1c(=O)[nH]c(=O)c2c1nc(N1CCCCCC1)n2CCSc1nnnn1-c1ccccc1	none
CCOC(=O)c1sc(-c2ccccc2)c(C#N)c1C	none
Cc1ccc2nc(-c3ccco3)c(Nc3ccccc3)n2c1	none
COc1ccc(C2CC(c3cccs3)=NN2C(=O)CSc2c[nH]c3ccccc23)cc1 (configuration not stated)	none
O=C1N=c2ccc(F)cc2=C1c1sc(Nc2ccc(F)cc2)nc1O	ST2 IL33 inh 48%
Oc1c(C=Nc2cccc(F)c2)[nH]c2ccc(Br)c(Cl)c12	ST2 IL33 inh 32%
CC(C)Cn1cc(C(=O)N2CCCCC2)c2c3ccccc3n(C)c2c1=O	none
Cn1c(CSc2nc3ccccc3o2)nc2ccccc21	none
CCCCOc1ccc(C2=N/C(=C\c3ccc([N+](=O)[O-])cc3)C(=O)O2)cc1	none
CCCC1=Nc2cc(C(=O)O)ccc2Sc2ccc(C)cc21	none
C=C(C)COc1ccccc1C(=O)N1CCc2[nH]cnc2C1c1ccccn1 (configuration not stated)	none
CC(=O)N1N=C(c2ccc(C)cc2)CC1c1cn(-c2ccccc2)nc1-c1ccccc1 (configuration not stated)	none
CC(C)CNC(=O)c1ccc(NC(=O)Cc2cccs2)cc1	none
O=[N+]([O-])c1cccc(C=Nc2ccc(F)cc2)c1O	none
Fc1ccccc1OCCCOc1ccccc1F	none
Cc1ccccc1C(=O)Nc1sc2c(c1C(N)=O)CCCCC2	none
COc1cc(C)c(C(C)C)cc1S(=O)(=O)n1nnc2ccccc21	none
CCOC(=O)N1CCN(C2CCCN(C(=O)c3ccc(=O)[nH]c3)C2)CC1 (configuration not stated)	none
Cc1ccc(S(=O)(=O)/C=C/C#N)cc1	none
COc1ccc(-c2csc(/C(C#N)=C/c3ccc(Br)o3)n2)cc1	ST2 IL33 inh 42%
O=C(c1ccccc1F)N1CCN=C1SCc1cccc(Cl)c1	none
O=S(=O)(Nc1c(F)c(F)cc(F)c1F)c1ccc(Cl)cc1	none
COc1ccc2nc(N=C(N)N)nc(C)c2c1	none
C=CCOc1ccc(-c2nn(-c3ccccc3)cc2/C=c2\sc3ncnn3c2=O)cc1	none
O=C1CCCN1C1CCCN(CCOc2ccc(F)cc2)C1 (configuration not stated)	none
CCSc1nnc(NC(=O)CN2CCCC2c2ccccn2)s1 (configuration not stated)	none
COC(=O)c1cccc(N2C(=O)C3C4c5ccccc5C(C)(c5ccccc54)C3C2=O)c1 (configuration not stated)	none
N#C/C(=C\c1ccc(Br)o1)c1nc(-c2ccc(Cl)cc2)cs1	ST2 IL33 inh 31%
COC(=O)C(Cc1c[nH]c2ccccc12)NC1OC(=O)c2c1ccc(OC)c2OC (configuration not stated)	none
O=[N+]([O-])c1ccc(CSc2nnc3c(n2)[nH]c2ccccc23)cc1	none
Cc1ccc(S(=O)(=O)N2CCC(n3c(C)nc4cccnc43)CC2)cc1C	none
O=C(Nc1ccccc1O)c1cc2ccccc2oc1=O	ST2 IL33 inh 34%
COc1c[nH]c(C(=O)N2CCOC(C(F)(F)F)C2)cc1=O (configuration not stated)	none
COC(CN(C(C)=O)C1CCCc2c1[nH]c1ccc(C)cc21)OC (configuration not stated)	none
C=CCn1c(C)nc2c(sc3nc4c(cc32)COC(C)(C)C4)c1=O	none
CC(=O)Nc1cc(C(=O)N2CCCC2c2nccs2)cc2ncn(CCc3ccccn3)c12 (configuration not stated)	none
CC(C)NC(=O)CCS(=O)(=O)c1cccc2nonc12	none
Cc1ccc(-c2csc(NC(=O)CCCC(=O)O)n2)c(C)c1	none
Cc1nn(-c2ccccc2)c(Cl)c1C(=O)Nc1cccc(Cl)c1	none
O=C(CCS(=O)(=O)c1cccc2nonc12)NCCc1ccccc1	none
CC1=NN(c2ccccc2)C(=O)C1C(c1cccc(Cl)c1)C(C#N)C#N (configuration not stated)	ST2 IL33 inh 62%
O=C(CSc1nc2c([nH]c3ccccc32)c(=O)n1-c1ccc(Cl)cc1)Nc1nccs1	ST2 IL33 inh 31.0%
Cc1cc(CN2C(=O)C(=O)c3ccccc32)c(C)cc1CN1C(=O)C(=O)c2ccccc21	none
Cc1ccc(-c2cc(=O)c(=O)[nH][nH]2)cc1	none
CC(=O)N1N=C(c2ccccc2)OC12CCCCC2	none
COc1ccccc1N1CCN(c2ncc(C(=O)NCc3ccc(F)cc3)c3ccccc23)CC1	none
COc1ccc(NC(=O)N2C[C@@H]3C[C@H](C2)c2ccc(NS(=O)(=O)c4cccc(F)c4)c(=O)n2C3)cc1	none
CCOc1ccc(Br)cc1S(=O)(=O)N1CCN(c2nc(C)cc(Nc3ccc(C)cc3)n2)CC1	none
CCc1ccc(-c2cn3c(C(=O)N4[C@@H]5CC[C@H]4CNC(=O)C5)csc3n2)cc1	ST2 IL33 inh 36%
Cn1c(=O)c2c(nc(NCCO)n2Cc2ccccc2F)n(C)c1=O	none
